Experimental data: PubChem BioAssay (NCATS)
Results filed as inconclusive are left out. Unmarked numbers belong to inactive results. The call rests on the fitted dose curve; in most records, active means well fitted activation curve with a large enough effect; inconclusive means small, poorly fitted or top-dose-only effect; inactive means no such curve, though single readings can be large or run the other way.

Target: Rap guanine nucleotide exchange factor 3 (Homo sapiens) (UniProt O95398)
Assay: Confirmatory qHTS for agonist of cAMP-regulated guanine nucleotide exchange factor 3 (EPAC1) (AID 1645881);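 further: EPAC1 catalysed release of BODIPY-GDP from Rap1B seen as fluorescence loss; 100% = effect of cAMP agonist control; nearly all actives have a fitted effect of over 75% in size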
Details: EPAC1 Rap1B BODIPY-GDP exchange fluorescence; series mostly up to 154 µM; activation: at the top concentration

Rap guanine nucleotide exchange factor 3 (Homo sapiens), sequence (O95398 whole entry, looked up): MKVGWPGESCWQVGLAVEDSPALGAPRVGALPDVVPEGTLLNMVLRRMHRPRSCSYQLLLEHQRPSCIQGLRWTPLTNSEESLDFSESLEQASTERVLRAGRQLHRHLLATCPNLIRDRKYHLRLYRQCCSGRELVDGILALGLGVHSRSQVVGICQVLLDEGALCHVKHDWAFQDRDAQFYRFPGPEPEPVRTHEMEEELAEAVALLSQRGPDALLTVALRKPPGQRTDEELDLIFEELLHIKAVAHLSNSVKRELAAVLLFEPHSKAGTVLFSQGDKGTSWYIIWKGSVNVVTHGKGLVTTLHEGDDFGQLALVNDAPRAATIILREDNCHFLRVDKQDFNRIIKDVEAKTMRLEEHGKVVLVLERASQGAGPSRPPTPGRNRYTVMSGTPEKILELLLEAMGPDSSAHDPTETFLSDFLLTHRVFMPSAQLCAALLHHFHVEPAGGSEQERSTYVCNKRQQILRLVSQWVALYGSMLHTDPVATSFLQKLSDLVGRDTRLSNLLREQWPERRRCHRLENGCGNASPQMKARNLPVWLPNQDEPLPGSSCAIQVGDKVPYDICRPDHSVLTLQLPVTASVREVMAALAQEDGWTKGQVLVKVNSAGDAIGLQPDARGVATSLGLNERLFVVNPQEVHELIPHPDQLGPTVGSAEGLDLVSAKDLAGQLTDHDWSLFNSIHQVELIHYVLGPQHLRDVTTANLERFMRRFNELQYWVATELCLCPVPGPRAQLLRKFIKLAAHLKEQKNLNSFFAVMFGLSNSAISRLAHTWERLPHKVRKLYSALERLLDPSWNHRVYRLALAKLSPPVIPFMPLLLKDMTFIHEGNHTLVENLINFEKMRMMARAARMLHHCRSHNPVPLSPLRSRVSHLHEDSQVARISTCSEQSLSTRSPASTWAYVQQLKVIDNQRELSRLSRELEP

| SMILES | activation [%] |
| --- | --- |
| Cc1ccc(N=C2NC(=O)/C(=C/C=C/c3ccco3)S2)cc1 | 10.7 |
| COc1cc(CNc2ccc(O)cc2)cc(Br)c1OCc1ccccc1F | 12.9 |
| Cc1ccccc1/C=C1\SC(=S)N(/N=C/c2cc([N+](=O)[O-])ccc2O)C1=O | -4.05 |
| O=C(c1[nH]c(C(F)(F)F)nc1-c1ccccc1)N1CCC(C(O)(c2ccccc2)c2ccccc2)CC1 | 9.53 |
| CCCn1cc(SCC(=O)NCc2ccc3c(c2)OCO3)c2ccccc21 | 8.27 |
| C[C@@H]1CN([C@@H](C)CO)C(=O)c2ccccc2-c2ccccc2CO[C@@H]1CN(C)S(=O)(=O)c1ccc(C(F)(F)F)cc1 | -32.9 |
| C/C(=N\Nc1ccc([N+](=O)[O-])cc1)c1ccc(O)cc1 | 13.3 |
| CCN(CC)c1ccccc1/C=C/[n+]1ccc(CCCCI)c2ccccc21 | 10.3 |
| COc1ccc(S(=O)(=O)/N=C2/NC(=O)/C(=C\c3cc(OC)c(OC)cc3[N+](=O)[O-])S2)cc1 | 2.42 |
| Cc1ccc(NCc2nc3ccccc3n2CCOc2ccccc2)cc1 | 20.1 |
| Cc1ccc(C(=O)c2cn(Cc3cccc(F)c3)c3nc(C)ccc3c2=O)cc1 | -27.7 |
| Cc1cccc(N(C)S(=O)(=O)c2c[nH]c3ccc([N+](=O)[O-])cc23)c1 | -5.29 |
| COC(=O)c1ccc2c(=O)n(CCCCCC(=O)N3CCN(c4cc(C)ccc4C)CC3)c(=O)[nH]c2c1 | -6.15 |
| COc1ccc(S(=O)(=O)N2CCCCC2)cc1NC(=O)c1c(F)cccc1Cl | -2.04 |
| COC(=O)[C@H](Cc1ccccc1)NC(=O)c1ccc2ccccc2n1 | 21.4 |
| CN(C)c1ccc(/C=C/c2cc[n+](C)c3ccccc23)cc1 | 0.71 |
| Cc1cccc(NC(=O)CSCC(=O)Nc2cccc(S(=O)(=O)N3CCCCCC3)c2)c1 | 13.7 |
| Cn1c(N)c(C(=O)COC(=O)CCCOc2ccc(Cl)cc2Cl)c(=O)n(C)c1=O | 13.2 |
| O=C1NC[C@@H](Cc2cccc3ccccc23)N(CCc2cc(C(F)(F)F)cc(C(F)(F)F)c2)C1=O | -32.8 |
| COc1ccc(C(=O)CC2(O)C(=O)N(Cc3cccc(C(F)(F)F)c3)c3ccccc32)cc1 (stereo not given) | -16 |
| CC(=O)N1CCC[C@H]1C(=O)NCC1Cc2cc(-c3cccc(OC(F)(F)F)c3)ccc2O1 (stereo not given in full) | -5.61 |
| CN(C)S(=O)(=O)N(CC(=O)NCCSc1ccc(Cl)cc1)c1ccccc1 | -5.55 |
| CC(C)C[C@H]1COCCS(=O)(=O)N1Cc1cccc(C(F)(F)F)c1 | -5.71 |
| Cc1cccc(CN2Cc3cccc4c3[C@H](C=CC4)CC2=O)c1 | -4.69 |
| O=C(Nc1cc(Cl)cc(Cl)c1)c1ccc(F)c(S(=O)(=O)NC2CCCC2)c1 | 2.17 |

Target: Rap guanine nucleotide exchange factor 4 (Homo sapiens) (UniProt Q8WZA2)
Sequence (Q8WZA2 whole entry, looked up): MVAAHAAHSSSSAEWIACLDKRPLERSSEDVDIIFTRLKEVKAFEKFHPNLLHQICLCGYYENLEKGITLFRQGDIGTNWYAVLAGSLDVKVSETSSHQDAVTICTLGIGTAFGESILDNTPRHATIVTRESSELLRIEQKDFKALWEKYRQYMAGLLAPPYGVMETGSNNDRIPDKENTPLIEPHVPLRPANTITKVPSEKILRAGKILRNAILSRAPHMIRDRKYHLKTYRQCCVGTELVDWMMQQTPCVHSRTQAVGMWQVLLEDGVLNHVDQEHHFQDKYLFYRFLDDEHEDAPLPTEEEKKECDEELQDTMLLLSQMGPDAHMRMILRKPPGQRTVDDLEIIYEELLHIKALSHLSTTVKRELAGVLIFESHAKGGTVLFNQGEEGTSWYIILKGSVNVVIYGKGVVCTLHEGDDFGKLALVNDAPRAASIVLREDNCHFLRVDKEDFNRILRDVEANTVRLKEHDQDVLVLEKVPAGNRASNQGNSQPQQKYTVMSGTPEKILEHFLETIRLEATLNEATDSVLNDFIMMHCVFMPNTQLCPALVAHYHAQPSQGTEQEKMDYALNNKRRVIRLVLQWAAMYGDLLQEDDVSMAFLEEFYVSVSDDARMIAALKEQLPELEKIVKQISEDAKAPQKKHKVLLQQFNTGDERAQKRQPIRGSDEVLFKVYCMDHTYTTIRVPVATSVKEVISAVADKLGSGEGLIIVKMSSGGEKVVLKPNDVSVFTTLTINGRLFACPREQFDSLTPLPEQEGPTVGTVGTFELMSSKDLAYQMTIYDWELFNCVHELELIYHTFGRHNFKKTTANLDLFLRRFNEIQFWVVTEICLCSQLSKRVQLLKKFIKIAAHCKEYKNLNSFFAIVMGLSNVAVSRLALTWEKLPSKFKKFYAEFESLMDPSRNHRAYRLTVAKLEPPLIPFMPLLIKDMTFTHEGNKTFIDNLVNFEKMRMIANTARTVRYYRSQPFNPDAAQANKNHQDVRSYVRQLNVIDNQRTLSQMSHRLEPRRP
Assay: Confirmatory qHTS for agonist of cAMP-regulated guanine nucleotide exchange factor 4 (EPAC2) (AID 1645884);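 further: nucleotide exchange releases bodipy-GDP from Rap1 and this lowers its fluorescence; on the % scale 0 is the no-effect control and ±100 the full control effect; nearly all actives have a fitted effect of over 65% in size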
Details: EPAC2 GEF activity, Rap1B-BODIPY-GDP fluorescence; series mostly up to 154 µM; activation: at the top concentration

| SMILES | activation |
| --- | --- |
| COC(=O)[C@]12CCCCC=C1N(Cc1ccco1)C(=O)[C@H](CC(=O)NCc1cccs1)C2 | 1.87% |
| CCc1cc(-c2n[nH]c(C)c2-c2ccccc2Cl)c(O)cc1OC | 16.2% |
| Cc1ccc(C2c3c(-c4cc(C)ccc4O)n[nH]c3C(=O)N2Cc2ccco2)cc1 (stereo not given) | -9.51% [at 83.8 µM, percent relative to cAMP agonist control] |
| C[C@H](CO)N1C[C@H](C)[C@H](CN(C)Cc2cccc(O)c2)OCc2ccccc2-c2c(n(C)c3ccccc23)C1=O | 8.26% [at 17.1 µM, percent relative to cAMP agonist control] |
| O=C1NC[C@H](Cc2ccccc2)N(C[C@@H]2CCCN2C[C@H](Cc2ccc(O)cc2)N2C[C@H](Cc3ccc(O)cc3)N(CC3CCCCC3)C(=O)C2=O)C1=O | 15.7% [at 17.1 µM, percent relative to cAMP agonist control] |
| Cc1nc2c(OCc3ccc(OC(F)F)cc3)cccn2c1N(C)C(=O)CCC1CCCC1 | -4.94% |
| COc1ccc(SC[C@H](C)CN2CC[C@H](C(C)(C)C)CCC2=O)cc1 | -1.45% |
| CCc1nc2ccc(C(=O)Nc3ccc(OC)c(OC)c3)cn2c1N(C)CCC(C)C | 6.16% [at 17.1 µM, percent relative to cAMP agonist control] |
| NC(=O)c1c(NC(=O)CSc2nnc(-c3ccco3)n2N)sc2c1CCCC2 | -1.53% |
| Cc1cc(C)cc(OCC(=O)OCC(=O)NC2CCCCCCC2)c1 | 0% |
| CN(CC(=O)Nc1ccc(Cl)c(C(F)(F)F)c1)CC(=O)NC1CCCCC1 | 2.72% |
| CC(C)Oc1cc(F)ccc1-c1cc(C(=O)Nc2ccc(C(C)C)cc2)[nH]n1 | 24.3% |
| O=C1CCCC2=C1CC(C(=O)OCc1ccccc1)C(=O)N2Cc1ccccc1 (stereo not given) | 0% [at 17.1 µM, percent relative to cAMP agonist control] |
| Cc1ccccc1CN1C(=O)C(C)Sc2ccc(-c3ccco3)cc21 (stereo not given) | 10.7% |
| COc1cc(S(=O)(=O)NC2CCCCC2C)ccc1Cl (stereo not given) | 2.68% |
| Cc1ccc(N=C2NC(=O)/C(=C/C=C/c3ccco3)S2)cc1 | 4.55% |
| COc1cc(CNc2ccc(O)cc2)cc(Br)c1OCc1ccccc1F | 0.373% [at 17.1 µM, percent relative to cAMP agonist control] |
| Cc1ccccc1/C=C1\SC(=S)N(/N=C/c2cc([N+](=O)[O-])ccc2O)C1=O | -2.95% |
| O=C(c1[nH]c(C(F)(F)F)nc1-c1ccccc1)N1CCC(C(O)(c2ccccc2)c2ccccc2)CC1 | -1.58% |
| CCCn1cc(SCC(=O)NCc2ccc3c(c2)OCO3)c2ccccc21 | 0% [at 17.1 µM, percent relative to cAMP agonist control] |

| SMILES | activation |
| --- | --- |
| C[C@@H]1CN([C@@H](C)CO)C(=O)c2ccccc2-c2ccccc2CO[C@@H]1CN(C)S(=O)(=O)c1ccc(C(F)(F)F)cc1 | 1.26% [at 17.1 µM, percent relative to cAMP agonist control] |
| C/C(=N\Nc1ccc([N+](=O)[O-])cc1)c1ccc(O)cc1 | 8.19% |
| CCN(CC)c1ccccc1/C=C/[n+]1ccc(CCCCI)c2ccccc21 | 9.7% |
| COc1ccc(S(=O)(=O)/N=C2/NC(=O)/C(=C\c3cc(OC)c(OC)cc3[N+](=O)[O-])S2)cc1 | 0% [at 17.1 µM, percent relative to cAMP agonist control] |
| Cc1ccc(NCc2nc3ccccc3n2CCOc2ccccc2)cc1 | -13.5% [at 83.8 µM, percent relative to cAMP agonist control] |
| Cc1ccc(C(=O)c2cn(Cc3cccc(F)c3)c3nc(C)ccc3c2=O)cc1 | -10.8% [at 83.8 µM, percent relative to cAMP agonist control] |
| Cc1cccc(N(C)S(=O)(=O)c2c[nH]c3ccc([N+](=O)[O-])cc23)c1 | -11.9% |
| COC(=O)c1ccc2c(=O)n(CCCCCC(=O)N3CCN(c4cc(C)ccc4C)CC3)c(=O)[nH]c2c1 | -2.45% [at 83.8 µM, percent relative to cAMP agonist control] |
| COc1ccc(S(=O)(=O)N2CCCCC2)cc1NC(=O)c1c(F)cccc1Cl | 0% |
| COC(=O)[C@H](Cc1ccccc1)NC(=O)c1ccc2ccccc2n1 | 3.75% [at 17.1 µM, percent relative to cAMP agonist control] |
| CN(C)c1ccc(/C=C/c2cc[n+](C)c3ccccc23)cc1 | 2.69% |
| Cc1cccc(NC(=O)CSCC(=O)Nc2cccc(S(=O)(=O)N3CCCCCC3)c2)c1 | 8.94% [at 17.1 µM, percent relative to cAMP agonist control] |
| Cn1c(N)c(C(=O)COC(=O)CCCOc2ccc(Cl)cc2Cl)c(=O)n(C)c1=O | 6.7% |
| O=C1NC[C@@H](Cc2cccc3ccccc23)N(CCc2cc(C(F)(F)F)cc(C(F)(F)F)c2)C1=O | -37.8% |
| COc1ccc(C(=O)CC2(O)C(=O)N(Cc3cccc(C(F)(F)F)c3)c3ccccc32)cc1 (stereo not given) | 5.88% [at 83.8 µM, percent relative to cAMP agonist control] |
| CC(=O)N1CCC[C@H]1C(=O)NCC1Cc2cc(-c3cccc(OC(F)(F)F)c3)ccc2O1 (stereo not given in full) | -16.1% |
| CN(C)S(=O)(=O)N(CC(=O)NCCSc1ccc(Cl)cc1)c1ccccc1 | 12% [at 83.8 µM, percent relative to cAMP agonist control] |
| CC(C)C[C@H]1COCCS(=O)(=O)N1Cc1cccc(C(F)(F)F)c1 | 0.0167% |
| Cc1cccc(CN2Cc3cccc4c3[C@H](C=CC4)CC2=O)c1 | 2.19% |
| O=C(Nc1cc(Cl)cc(Cl)c1)c1ccc(F)c(S(=O)(=O)NC2CCCC2)c1 | 0% [at 83.8 µM, percent relative to cAMP agonist control] |
